Data on 30 molecules can be found in PubChem BioAssay.

Each structure is given as a SMILES string. Active and inactive are the calls of the source.

The nature of one assay: optical density shifts of acrAB sulA E. coli – strain DRC41, OD650, 48 h, E. coli filamentation inducer project, primary screen (AID 1152).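 Further: E. coli MC1000 strain DRC41 lacking acrAB efflux pump and sulA.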 The following applies: higher = more signal, called active from +8 up or from −8 down.
Regarding `O=C1OCCC=C[C@H]2OC34C=CCN(Cn5nnc6ccccc65)C(=O)[C@H]3N(CCO)C(=O)[C@@H]4C12` (stereo not given in full), the z-score was 1.41 (inactive).

Take `CC(C)Cc1ccc(CN2CC[C@@H](N)C2)cc1`: the z-score is -3.85 (inactive).

Consider `C[N+](C)(C)CCCCCCNC(=O)[C@H]1C[C@H]2C(=O)N[C@@H](Cc3ccccc3)C(=O)N2[C@H]1c1cccc(OCCO)c1`, for which the z-score is 0.123 (inactive).

For `CO[C@H]1O[C@H](CO)[C@@H](OC(=O)Nc2ccc(Oc3ccccc3)cc2)[C@H](OC(=O)Nc2ccc3c(c2)OCO3)[C@@H]1OC(=O)Nc1ccc2c(c1)OCO2`, the z-score is 0.599 (inactive).

For the molecule `C=C(CCCC)/C(=C/C[C@@H](OC(C)=O)c1ccccc1OCCO)c1cc(C(=O)OC)ccc1OC`, the z-score is 0.725 (inactive).

For the molecule `C=CCC(OC(C)=O)[C@@H]1[C@@H](N(Cc2cc3ccccc3o2)C(=O)Cc2ccc(OC)cc2)c2cc(OCCCO)ccc2N1C(=O)c1ccc2ccccc2c1` (stereo not given in full), the z-score was -0.829 (inactive).

As to `O=C1C2C=CC(C(O)c3c(F)cccc3Cl)N(Nc3ccccc3F)C2C(=O)N1c1ccccc1` (stereo not given), the z-score was -0.775 (inactive).

`CN(C)C(=O)[C@]1(Cc2ccccc2)N=C(c2ccc(OCCCO)cc2)O[C@@H]1c1ccccc1N=[N+]=[N-]`: the z-score was 0.554 (inactive).

Another assay is described as follows: probe aLefty1 binding on compound microarray – biochemical, small-molecule microarray, 635/667 nm fluorescence, primary screen (AID 1153).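 Further: score merges spot fluorescence with signal-to-noise ratio from the scanned slide images.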 The note with it: higher = more signal.
In turn, `O=C(CS)NCCCCCNC(=O)[C@@H]1C[C@@H]2C(=O)NCC(=O)N2[C@@H]1c1cccc(OCCO)c1` had a composite z-score of 0.269.

`O=C(CS)NCCCCCNC(=O)[C@H]1C[C@H]2C(=O)NCC(=O)N2[C@H]1c1cccc(OCCO)c1` had a composite z-score of -0.142.

On to `CN(C)CCCCNC(=O)[C@@H]1C[C@@H]2C(=O)N[C@@H](CCCCN)C(=O)N2[C@@H]1c1ccc(O)cc1`, for which the composite z-score worked out at 0.129.

Turning to `COc1ccc(CCNC(=O)[C@@]2(C)c3ccccc3C(=O)N(c3ccc(C)cn3)[C@H]2c2ccc(CO)cc2)cc1`, the composite z-score is -0.0378.

Molecule `O=C(NCCN1CCOCC1)[C@@H]1c2ccccc2C(=O)N(Cc2cc(C(F)(F)F)cc(C(F)(F)F)c2)[C@H]1c1ccc(CO)cc1` gave a composite z-score of 0.0479.

In turn, `O=C(NCc1ccccc1)[C@@H]1c2ccccc2C(=O)N(C2Cc3ccccc3C2)[C@H]1c1ccc(CO)cc1` displayed a composite z-score of 0.315.

`COCCOC(=O)N1C(=O)[C@@]2(c3cc(C#CC4(O)CCCCCC4)ccc31)[C@H](C(=O)Nc1nc3ccccc3s1)[C@H]1C(=O)O[C@H](c3ccccc3)[C@H](c3ccccc3)N1[C@@H]2c1ccccc1OCCO`: the composite z-score is 0.282.

Turning to `CC1CC/C=C\[C@H]2OC34C=CCN(c5ccc6ccccc6c5)C(=O)[C@H]3N(CCO)C(=O)[C@@H]4C2C(=O)O1` (stereo not given in full), the composite z-score turned out to be 0.552.

Molecule `O=C1O[C@@H](c2ccccc2)[C@@H](c2ccccc2)N2[C@@H](c3ccc(OCCO)cc3)[C@]3(C(=O)Nc4ccc(C#CCCO)cc43)[C@@H](C(=O)NC[C@H](O)c3ccccc3)[C@H]12` yielded a composite z-score of 0.708.

`O=C1OCCC/C=C\[C@H]2OC34C=CCN(c5ccc6ccccc6c5)C(=O)[C@H]3N(CCCCCO)C(=O)[C@@H]4C12` (stereo not given in full) came in with a composite z-score of -0.147.

Molecule `CC(C)CNC(=O)[C@@]1(Cc2ccccc2I)c2ccccc2C(=O)N(Cc2ccccc2C(F)(F)F)[C@H]1c1ccc(CO)cc1` returned a composite z-score of -0.103.

In turn, `C#CCOc1ccc(C[C@@H](C(=O)OC)N(CC#C)[C@@H](/C=C/C2CC2)[C@H](O)Cc2ccccc2)cc1` gave a composite z-score of -0.101.

As for `CCOC(=O)[C@H]1C/C=C/C[C@H](C(=O)OCC)C(=O)O[C@H]2[C@@H](OC)O[C@H](CO)[C@@H](OC(=O)c3ccc(Br)cc3)[C@@H]2OC1=O`, the composite z-score was -0.0349.

For the molecule `O=C1[C@@]23C=C(Br)[C@H](C[C@@H]2COC3)[C@]12CO2`, the composite z-score came to 0.151.

`O=C1NC(=O)C2C1C=CC(C(O)c1ccc(-c3ccccc3)s1)N2Nc1ccc(Cl)cc1Cl` (stereo not given) showed a composite z-score of -0.141.

The molecule `C=C(C(=O)CC[C@H](OC(C)=O)c1ccccc1OCCO)C(C)C` gave a composite z-score of -0.147.

`O=C1C2C=CC(C(O)COCc3ccccc3)N(Nc3ccc([N+](=O)[O-])cc3)C2C(=O)N1c1ccccc1` (stereo not given): the composite z-score was 0.447.

For the molecule `COCC(=C=CC[C@H](O)c1cccc(OCCO)c1)CCO`, the composite z-score is -0.0508.

In the case of `NCCCCCCNC(=O)[C@H]1C[C@H]2C(=O)N[C@@H](Cc3ccccc3)C(=O)N2[C@H]1c1cccc(OCCO)c1`, the composite z-score was -0.141.

In turn, `CCCCCN1CC=CC23O[C@@H]4C=CCOC(=O)[C@@H]4[C@H]2C(=O)N(C(C)CO)[C@@H]3C1=O` (stereo not given in full) came in with a composite z-score of -0.103.

As for `CC(c1ccccc1)C(O)C1C=CC2C(=O)N(C)C(=O)C2N1NC(=O)OC(C)(C)C` (stereo not given), the composite z-score was determined as 0.839.

The molecule `COCCCNC(=O)[C@@H]1c2ccccc2C(=O)N(Cc2ccccc2)[C@H]1c1ccc(CO)cc1` showed a composite z-score of 0.603.
